Bioassay records deposited in PubChem BioAssay by several laboratories.
PPC-1+TRAIL kill: PPC-1 cancer cell killing with TRAIL present; PPC-1 cells + TRAIL, ATPLite viability luminescence; AID 1443; hit rate 0.41% among 220,000; cell killing (% activity), % at 4 µM or 5 µM;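 active means cell killing above 50% in the first pass at 4 µM, then a duplicate retest at 5 µM averaging 50% or more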;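 further: plate controls were cells with TRAIL plus DMSO for no effect and medium-only wells lacking cells for full effect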
TROY signal inh: blocks TROY-dependent signaling in reporter cells; inhibition, % at 10 µM; hit rate 0.98% among 360,000; Q293 LMP1-TROYcd NF-kB luciferase reporter, 4 h;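 active means compounds whose plate-normalised and pattern-corrected inhibition of the luciferase reporter signal at the single screening dose is 50% or more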
Platelet DG rel: modulates dense granule release in human platelets; human platelet-rich plasma, SFLLRN dense granule ATP release, luminescence; inhibition, %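 (compounds screened at 7.5 µM in platelet-rich plasma)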; hit rate 0.22% among 300,000;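 active means mean replicate score, as percent of positive control, at or above 50; inconclusive means mean below 50 but at least one replicate at or above 50; inactive means mean and every replicate below 50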
TRAIL sens C8: sensitizes caspase-8 expressing cells to TRAIL; inhibition (viability loss, TRAIL sensitization), % at 10 µM; AID 624354; NB7+C8 cells + TRAIL, ATPlite viability luminescence; hit rate 1% among 360,000;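 active means compounds causing at least 50% loss of cell viability in the single-dose screen, relative to plate controls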
HSP90 inh: blocks HSP90-mediated luciferase refolding in reticulocyte lysate | inhibition, % at 5.6 µM | hit rate 0.91% among 290,000 | AID 1789 | Rabbit reticulocyte lysate, luciferase refolding luminescence, 3 h;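 active means inhibition above the screen-wide mean plus 3 SD, computed separately per campaign, cut at about 16% in these data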;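 further: 0% = DMSO wells and 100% = 60 µM geldanamycin wells; inhibitors lower the luminescence because luciferase stays unfolded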
TWEAK Fn14 block: TWEAK-Fn14 signaling inhibition; TWEAK-stimulated Fn14 reporter cells, luciferase luminescence, 8 h; inhibition, % at 10 µM; hit rate 2% among 360,000; in the data active means inhibition above about 50%
* hit, by the source's call; ? = inconclusive; / = not tested or not shown. A selection: hits, their analogues and other compounds. The true share with any hit is near 3.5%.

SMILES | PPC-1+TRAIL kill | TROY signal inh | Platelet DG rel | TRAIL sens C8 | HSP90 inh | TWEAK Fn14 block
COc1cc(/C=N/N=C(N)N)ccc1OCc1ccc(Cl)cc1 | 12 | 62* | 5 | 36 | 5 | 81*
O=C(Nc1ccccc1C(=O)N1CCCCCC1)c1cccc(S(=O)(=O)N2CCOCC2)c1 | 4 | 5 | -5 | -13 | 4 | -10
O=C(O)/C(=C\c1ccccc1OC(F)F)Sc1nnc(-c2ccc(F)cc2)o1 | 15 | -1 | -5 | 4 | 4 | -17
Cc1ccc(CNC(=S)Nc2ccc3c(c2)c(=O)n(C)n3Cc2cccc(C(F)(F)F)c2)cc1 | / | 61* | / | 18 | / | 57*
CC1CCCC(NC(=O)COC(=O)CN2C(=O)C3CCCCC3C2=O)C1C (stereo not drawn) | -16 | 11 | -1 | -8 | -2 | 50*
O=C(Nc1cccc2[nH]ncc12)c1ccc(F)cc1 | -4 | 15 | 6 | 16 | 1 | 59*
COc1ccc(C)cc1NC(=O)ON=C1CCCCC1 | / | -6 | / | -11 | / | -19
Cc1ccc(NC(=O)c2ccccc2)s1 | 11 | -47 | 5 | 53* | 2 | 23
O=[N+]([O-])c1ccc(COc2ccc(-c3[nH]ncc3-c3ccc(Cl)cc3)c(O)c2)cc1 | 3 | 23 | 9 | 6 | -2 | 51*
N/C(=N\OC(=O)c1ccc(Cl)c(Cl)c1)c1cccnc1 | 15 | -37 | 3 | 83* | 1 | -4
CCN(CC)S(=O)(=O)c1ccc(C(=O)NC(=S)N2CCN(c3ccccc3O)CC2)cc1 | / | -15 | / | 6 | / | -11
O=S(=O)(NCCc1c[nH]c2ccccc12)c1ccc(F)cc1 | / | 9 | / | 13 | / | -3
Cc1cccc(CCNS(=O)(=O)c2ccc3c(c2)NC(=O)CS3)c1 | / | 14 | 10 | -17 | -1 | -5
CN(Cc1ccccc1)C(=O)c1ccc(Nc2nc(C(N)Cc3ccc(C(F)(F)F)cc3)cs2)nc1 (stereo not drawn) | / | 27 | / | 93* | / | 28
COc1ccc(F)cc1CSc1nnnn1-c1ccc(O)cc1 | / | 34 | 1 | 5 | -3 | 29
O=C(Nc1nnc(C2CC2)s1)C1CC(=O)N(c2ccc3c(c2)OCCO3)C1 (stereo not drawn) | 14 | 51* | 17 | 16 | 4 | 78*
Clc1ccc(Sc2oc(/C=N/n3cnnc3)cc2Br)cc1 | -6 | 1 | -5 | -3 | 4 | 12
COc1ccc(OCc2nc(N)nc(Nc3ccccc3OC)n2)cc1 | 15 | -15 | 0 | 28 | -1 | -2
O=C(/C=C/c1ccccc1)Nc1cccnc1Oc1ccccc1F | 6 | -22 | -10 | 8 | 3 | -47
O=C(N/N=C/c1sc(N2CCOCC2)nc1-c1ccccc1)c1cccc(S(=O)(=O)N2CCCC2)c1 | 2 | 10 | 2 | 14 | 0 | 51*
COc1ccc(/C=C/C(=O)NCC(=O)N/N=C/c2cccs2)cc1 | / | 10 | 1 | 2 | 0 | 10
Oc1ccc(Nc2nc3ccccc3nc2Nc2ccc(O)cc2)cc1 | 2 | -37 | 14 | 32 | 5 | 76*
O=C(CN1C(=O)/C(=C\c2cccc(Cl)c2)Oc2ccccc21)N1CCN(c2ccccn2)CC1 | 8 | / | -4 | / | -3 | /
Cc1ccc(S(=O)(=O)N2[C@@H](c3ccc(Cl)c(Cl)c3)C(C(=O)O)=C[C@H]2CC2CCCC2)cc1 | / | 67* | / | -2 | / | 11
O=C(CNC(=O)c1ccccc1Br)NCC(c1ccco1)N1CCCCC1 (stereo not drawn) | / | 14 | / | 0 | / | 19
SMILES | PPC-1+TRAIL kill | TROY signal inh | Platelet DG rel | TRAIL sens C8 | HSP90 inh | TWEAK Fn14 block
N#Cc1c(N2CCCC(O)C2)nc(N)c2c(N)nc3c(c12)CC(=O)N3C12CC3CC(CC(C3)C1)C2 (stereo not drawn) | 5 | 11 | 0 | 48 | 3 | 76*
O=C(CSc1nc2ccccc2s1)Nc1ccc(Cl)c(S(=O)(=O)N2CCOCC2)c1 | 1 | 30 | -29 | 23 | -1 | 65*
CCN(CC)S(=O)(=O)c1ccc(NC(=O)c2ccc(N(C)S(C)(=O)=O)cc2)cc1 | 44 | 26 | 7 | 20 | 3 | 50*
Cc1onc(-c2ccccc2Cl)c1C(=O)Nc1nnc(-c2ccc(Cl)cc2Cl)s1 | 0 | 27 | -1 | -2 | -2 | 3
COc1ccc(/C=C/C(=O)CC(O)(c2ccccc2)C(F)(F)F)cc1 (stereo not drawn) | -3 | -36 | -2 | 0 | 1 | 29
O=C(COc1ccc(Br)cc1)NCC1COc2ccccc2O1 (stereo not drawn) | / | -13 | / | 5 | / | 8
CN1CCN(CCCNC(=O)c2ccc(/C=C3\Oc4ccccc4N(Cc4ccccc4F)C3=O)cc2)CC1 | / | -5 | 11 | 26 | 4 | -67
CCOC(=O)c1sc2nc(NC(=O)C(C)(C)C)sc2c1C | 14 | 68* | 9 | 37 | 11 | 65*
O=C(Nc1ccccc1[N+](=O)[O-])C1COc2ccccc2O1 (stereo not drawn) | / | -49 | 2 | 0 | -7 | -4
NC(N)=Nc1ccc(C=C2C=Cc3ccccc32)cc1 | / | -29 | / | 87* | / | 8
CS(=O)(=O)c1nc(S(=O)(=O)c2ccc(Cl)cc2)c(NCc2ccccn2)s1 | 28 | -8 | 11 | -4 | 2 | 17
O=C(COC(=O)c1ccc2c(c1)OCCO2)NCCC1=CCCCC1 | 5 | 37 | 7 | -7 | 0 | 96*
NC(Cc1ccc(C(F)(F)F)cc1)c1csc(NC(=O)Nc2ccccc2Oc2ccccc2)n1 (stereo not drawn) | / | 7 | / | 87* | / | 27
CC(=O)N(C(C)=O)c1ncc2c([nH]c3ccccc32)c1C#N | 8 | 54* | -2 | 10 | 2 | 55*
CCOC(=O)C1CCCCN1C(=O)CCc1c(C)nc2cc(-c3ccccc3)nn2c1C (stereo not drawn) | 16 | 9 | 5 | 18 | 3 | 69*
Cc1ccc(S(=O)(=O)N2[C@@H](c3ccc(C(C)(C)C)cc3)C(C(=O)O)=CC[C@H]2c2ccc(Cl)cc2)cc1 | / | 88* | / | 16 | / | 89*
COc1ccc(CNC(=O)Cc2ccc(NC(=O)C3=C(C)OCCS3)cc2)cc1 | / | -24 | 7 | 71* | 1 | -10
O=C(COc1cc(F)ccc1[N+](=O)[O-])Nc1cc(S(=O)(=O)N2CCCC2)ccc1Cl | / | 0 | / | 52* | / | -2
COc1ccc(NC(=O)C2(N(CC(C)C)C(=O)Cn3nnnc3N)CCCCC2)cc1 | 56* | -5 | / | -16 | 3 | -17
COc1ccc(C(=O)NCC2(c3ccc(OC)c(OC)c3)CCCC2)c(OC)c1 | / | 7 | 4 | 13 | -1 | -6
CCC(=O)N1CCCC1(C)C(=O)Nc1cccc(Oc2ccccc2)c1 (stereo not drawn) | / | -12 | / | 0 | / | -7
C/C=C(/C)C(=O)Nc1cccc(C2=NOC3(C2)C[C@@H](C(N)=O)N(C(=O)/C=C/CC)C3)c1 (stereo partly drawn) | -10 | 5 | 0 | -19 | / | -9
O=C(COc1ccc2ccccc2c1)Nc1ccccc1C(=O)O | / | 0 | 3 | 32 | -5 | -74
COc1ccc(C(=O)NCCn2cc(SCC(=O)NCc3ccco3)c3ccccc32)cc1 | -25 | 64* | 2 | -1 | 59* | 45
